High-throughput results: PubChem BioAssay, National Center for Advancing Translational Sciences (NCATS)
Most compounds without a hit are left out; they make up all but 3% or so of the library.
12-LOX inh – Primary qHTS assay for inhibitors of human arachidonate 12S-lipoxygenase (ALOX12): Round 2. Polyunsaturated fatty acid lipoxygenase ALOX12 (Homo sapiens), P18054. purified 12hLO, xylenol orange hydroperoxide absorbance. Potency, µM (series often up to 108 µM), for inactives: at the top dose activity change, negative = inhibition, hits mostly inhibitors. 1.1% of 580,000 active; active means well fitted inhibition curve with a large enough effect; inconclusive means small, poorly fitted or top-dose-only effect, or another doubt; inactive means no such curve, though single readings can be large or run the other way; further: potency means the concentration at half of the fitted maximal effect; on the % scale 0 is the no-effect control and ±100 the full control effect
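Purified human 12hLO (150 nM final) in 25 mM Hepes, 0.01% Triton X-100, pH 7.0 was preincubated 15 min at room temperature with compound. Then 40 uM arachidonic acid was added, 30 min. Hydroperoxide was read by Fe-XO absorbance ratio 573/405 nm.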
BCR signal inh – qHTS Assay to Find Inhibitors of Chronic Active B-Cell Receptor Signaling; ABC-DLBCL IkBa-CBG/CBR reporter, luminescence ratio, 4 h; Potency, µM (top dose mostly 46.1 µM), for inactives: at the highest dose activity change, negative = inhibition, hits mostly inhibitors; 0.05% of 340,000 active; AID 493014, 2011; active means well fitted inhibition curve with a large enough effect in the signal ratio, with a control signal flat, not every such curve was filed as active; inconclusive means small, poorly fitted or top-dose-only effect, or effect the other way, or a change in a side signal; the % refers to the signal ratio;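 further: potency means the concentration at half of the fitted maximal effect; plate controls were basal doxycycline-induced cells for no effect and cells given 10 µM MG132 for full effect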
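TMD8 human ABC-DLBCL cells with doxycycline-inducible IκBα–green luciferase fusion and unfused red luciferase, in 0.5% FBS medium; compounds up to 46 uM, 4 h at 37C. Green/red luminescence ratio, filter-overlap corrected, fitted to concentration-response curves.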
LDHA inh – qHTS assay for inhibitors of human lactate dehydrogenase; L-lactate dehydrogenase A chain (Homo sapiens), P00338; activity change, % (values are at about 110 or 230 µM); AID 1347041, 2019; 0.15% of 480,000 active; purified LDHA, NADH/diaphorase-resazurin fluorescence; stronger effect = lower value; in the data active means activity change below about -30%; inconclusive means mostly about -25% to -30%;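 further: plate controls were DMSO wells for no effect and wells without enzyme for full effect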
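Remaining NADH was detected by diaphorase (0.133 mg/mL) converting 37 µM resazurin to fluorescent resorufin, read at 0 and 20 minutes. The preceding 5-minute room-temperature reaction used 2 nM LDHA, 0.2 mM sodium pyruvate and 0.06 mM NADH at pH 7.4.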
KCNH2 3.1 block – qHTS for Inhibitors of KCHN2 3.1: Mutant qHTS | Potassium voltage-gated channel subfamily H member 2, brain isoform KCNH2 3.1 (human) | 0.95% of 340,000 active | activity change, % (tested at about 1.8 µM) | U2OS KCNH2 3.1, thallium flux FluxOr; stronger effect = lower value;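 active means maximum activity change below -70%; inconclusive means maximum activity change from -70% to -50%; inactive means maximum activity change above -50%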;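 further: thallium influx rate constant from kinetic fluorescence after stimulation buffer; on the % scale 0 is the no-effect control and ±100 the full control effect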
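We transduce U2OS cells with the mutant 3.1 virus, culture them overnight, load FluxOr with Red40 quencher for 45 min, then add stimulation buffer and read kinetically for 2 min to derive a normalized rate constant.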
ClpP mod – qHTS Assay for Activators of ClpP. ATP-dependent Clp protease proteolytic subunit (Bacillus subtilis (strain 168)), P80244. purified B. subtilis ClpP, FRET peptide cleavage, 20 min. Potency, µM (titrated, usually from 57.5 µM), without a hit: at the top dose activity change, negative = active. 1.9% of 340,000 active. AID 651965, 2013; active means well fitted falling curve with a large enough effect; inconclusive means small, poorly fitted or top-dose-only effect; inactive means no such curve, though single readings can be large or run the other way; further: potency means the concentration at half of the fitted maximal effect; the source files actives as falling curves though it sought activators and does not explain the sign; nearly all actives have a fitted effect of over 65% in size
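ClpP 10 microg/mL final, pH 8 Tris/KCl buffer with BSA, glycerol, Tween-20; compound pinned in; FRET-FV substrate; RT 20 min; Ex320/Em430; ΔFRET vs ADEP 5.8 microM, DMSO, no enzyme.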
KCNH2 WT inh – qHTS for Inhibitors of KCHN2 3.1: Wildtype qHTS; U2OS, BacMam KCNH2, thallium flux FluxOr; stronger effect = lower value; activity change, % at 1.84 µM; 0.37% of 340,000 active; AID 720551, 2013;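 active means maximum activity change below -70%; inconclusive means maximum activity change between -70% and -50%; inactive means maximum activity change above -50%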; further: on the % scale 0 is the no-effect control and ±100 the full control effect
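U2OS cells transduced with wild-type KCNH2 virus are loaded with FluxOr dye for 45 min, and thallium flux is measured in kinetic reads before and after stimulation buffer. Rate constants are normalized to DMSO controls.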
The depositor's hits bear a star; u = inconclusive; x = no result given; [ ] = remark or other dose.

SMILES	12-LOX inh	BCR signal inh	LDHA inh	KCNH2 3.1 block	ClpP mod	KCNH2 WT inh
O=C(CCc1ncc(-c2ccccc2)o1)NCCc1cccc(F)c1	-4%	x	8	x	x	x
CCc1ccc(CN(C)C(C(=O)O)c2c(OC)cccc2OC)nc1 (centres undefined)	152%	x	x	x	x	x
COc1cc(OC)cc(C(=O)NC(=S)N2CCCCCC2)c1	-18%	5%	-6	0	x	-21
Cc1cc2oc(=O)cc(CN(C)Cc3ccco3)c2cc1C	-21%	x	1	x	x	x
O=C(c1ccncc1)N1CCN(S(=O)(=O)c2cccc(F)c2)CC1	u	8%	-2	3	-1%	3
CCOc1ccc(N2CC(C(=O)Nc3ccc(Cl)cn3)CC2=O)cc1 (centres undefined)	-6%	x	3	x	x	x
Cc1cc(C)c2ccc(C(=O)O)cc2n1	0%	x	4	x	x	x
COc1cc2c(C#CCCCO)c(-c3ccc(C#N)cc3)oc(=O)c2cc1OC	u	4%	-4	12	14µM*	7
O=C1C(=O)N(CCCO)C(c2ccc(Br)cc2)/C1=C(\O)c1ccc(Br)cc1 (centres undefined)	35µM*	0%	3	-7	2%	-2
O=C(O)CCNS(=O)(=O)c1cccc(C(=O)O)c1	u	x	0	x	x	x
CC(=O)Nc1sc2c(c1-c1ccc(N(C)C)cc1)CCNC2	x	x	36	x	x	x
CCOC(=O)c1cc2c(=O)n3cccc(C)c3nc2n(CCCOC)c1=NC(=O)c1cccnc1	1%	9%	-4	-10	16µM*	-10
Cc1ccc(S(=O)(=O)Nc2nc3ccccc3nc2Nc2cccc(C(=O)O)c2)cc1	u	x	0	x	x	x
CCOC(=O)C(=CNc1nc(-c2ccccc2)c(C(=O)Nc2ccc(-c3ccccc3)cc2)s1)C(=O)OCC	1%	-1%	-5	-36	13µM*	-4
CCN(CC)CCn1c(SCC(=O)Nc2ccc3c(c2)CCC3)nc2ccccc2c1=O	u	-1%	-1	-87*	-18%	-9
CC(C)(C(=O)Nc1cccc(OCCS(C)(=O)=O)c1)c1ccccc1	-4%	x	-4	x	x	x
COc1cc(C)cc(OC)c1OCc1ccc(C#N)cc1	5%	x	-6	x	x	x
CCN1CCN(c2nc3ccccc3nc2C(C#N)S(=O)(=O)c2cccc(C)c2)CC1 (centres undefined)	14µM*	x	4	x	x	x
CSc1ccc2[nH]c(=O)cc(C)c2c1	0%	-4%	-8	13	35µM*	16
CCOC(=O)C1CCCN(Cc2ccc(OCc3ccccc3)c(OC)c2)C1 (centres undefined)	0.56µM*	-2%	-15	-23	0%	7
COc1ccc(C2Nc3ccccc3C(=O)N2Cc2ccco2)cc1COc1ccccc1F (centres undefined)	u	u	1	-7	14µM*	-2
O=C(c1ccc2c(c1)OCO2)N1CCC(c2nnc3n2CCNC3)CC1	10µM*	x	x	x	x	x
COc1ccc(OCC(=O)Nc2cccc(-c3nc4ccccc4[nH]3)c2)cc1	2%	u	3	-19	u	9
Cc1ccc(/C=C/C(=O)Nc2ccc([N+](=O)[O-])cc2)o1	6.3µM*	19%	-5	-34	-1%	2
Oc1cc(NCc2cccnc2)ccc1-c1nc2ccccc2o1	-1%	12%	-9	3	35µM*	3
